Reference: the supplement of paper PMC3334620
Over roughly 33,000 sequences, “E-score (-0.5 to 0.5)” has its median near -0.035; the highest 2% begin near 0.34. The list comes from a sample in which the highest values are over-represented; it also holds similar and randomly drawn sequences.

Target: T1, Mot3 (UniProt P54785)
T1 sequence: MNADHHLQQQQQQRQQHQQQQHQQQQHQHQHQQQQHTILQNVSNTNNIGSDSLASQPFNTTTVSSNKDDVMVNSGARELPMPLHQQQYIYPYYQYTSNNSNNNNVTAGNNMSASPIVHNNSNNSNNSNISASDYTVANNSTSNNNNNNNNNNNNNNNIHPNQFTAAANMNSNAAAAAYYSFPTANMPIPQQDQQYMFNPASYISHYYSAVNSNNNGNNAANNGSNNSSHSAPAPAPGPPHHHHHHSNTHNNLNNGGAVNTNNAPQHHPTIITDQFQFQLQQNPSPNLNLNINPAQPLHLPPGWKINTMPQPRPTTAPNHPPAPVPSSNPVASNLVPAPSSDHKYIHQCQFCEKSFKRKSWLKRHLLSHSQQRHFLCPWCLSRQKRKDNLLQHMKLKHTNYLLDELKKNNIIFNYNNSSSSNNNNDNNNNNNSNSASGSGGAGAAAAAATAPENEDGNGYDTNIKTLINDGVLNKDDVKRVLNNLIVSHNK
Experiment: PBM E-score (8-mer binding enrichment) (E-score (-0.5 to 0.5)); higher = stronger / more preferred TF binding
Settings: protein concentration: 200 nM; construct: GST-full length
Summary of the method: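 Yeast transcription factors, full-length or as DNA-binding domains, were expressed with a GST tag using PURExpress in vitro transcription/translation. At about 100-200 nM they were applied to universal all-10-mer Agilent arrays, double-stranded by primer extension on fresh or once-stripped slides. Fluorescent anti-GST detected bound protein, and masliner normalised the scans. E-scores for ungapped eight-base words, pooled with reverse complements, came from the Universal PBM Analysis Suite.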

| Sequence | PBM E-score |
| --- | --- |
| CTGGCCCC | -0.215 |
| GGCTAACC | 0.0149 |
| CAAAGGAG | -0.0795 |
| CGCGACGC | -0.148 |
| GATGCCAA | -0.148 |
| AGAGACGA | -0.246 |
| CGTAGGCC | -0.0263 |
| GGCAGGCA | 0.481 |
| CTTGTTAA | 0.355 |
| ACATAGGC | 0.373 |
| AGGCATGG | 0.229 |
| CCAAGAGA | -0.0138 |
| ATAAAGGC | 0.186 |
| AGGAAAAT | 0.416 |
| AATTTCCT | 0.364 |
| TAAAGGCA | 0.481 |
| CCGCAAAC | -0.0792 |
| AATTGCCC | 0.0147 |
| AGAGGCAG | -0.133 |
| CCTTCAAA | 0.115 |
| GGGCACCA | 0.171 |
| ACGAGAAC | 0.0296 |
| GCCCTTAC | -0.0326 |
| AGTACCTA | 0.342 |
| CTAGCGGA | -0.00619 |

| Sequence | PBM E-score |
| --- | --- |
| GTCAGGCA | 0.469 |
| GGAAGGAC | -0.122 |
| ATCTGCCC | -0.0711 |
| AGTATCCA | -0.198 |
| AAAAGGAA | 0.36 |
| TTAGCTAA | -0.0988 |
| CCACAGGC | 0.194 |
| GCAGGAGC | 0.0355 |
| ACACGGTA | 0.34 |
| CGCGCTGC | -0.0871 |
| ATGCAGGG | -0.153 |
| CGCGTGCA | 0.0183 |
| CAAGGCAG | 0.0705 |
| CCGGGTCC | -0.279 |
| TACTGAAA | 0.037 |
| AGTCTATA | -0.0584 |
| TAAGGCGA | -0.0665 |
| ATGACACG | 0.384 |
| CCAGGCGA | -0.155 |
| AAGGCTCG | 0.235 |
| AGCAGGCC | -0.0206 |
| CCGATCAC | -0.0956 |
| CAGAACCC | -0.0803 |
| GGATTTAC | 0.174 |
| ACAGGAAG | 0.0333 |

| Sequence | PBM E-score |
| --- | --- |
| AGGAAGCG | -0.0464 |
| AGGAGTAC | 0.171 |
| CGGAGGCC | -0.224 |
| CAGGAAAG | 0.432 |
| AAGTTCCT | 0.341 |
| CCATCCGC | -0.164 |
| ACATGCGG | 0.175 |
| TGGCCACA | -0.096 |
| AGGTAATG | 0.279 |
| CTACATGC | 0.355 |
| GGCCCTAC | -0.281 |
| AGGAAAAG | 0.305 |
| ATACATGA | 0.363 |
| GCGTGTTA | 0.393 |
| ATAAGGCG | 0.0672 |
| AAACGTGC | 0.118 |
| GACTACCA | -0.0944 |
| CGGCAACA | 0.0868 |
| ACTGAGGC | -0.119 |
| AAAGGCAG | 0.282 |
| GGTGCCGA | 0.0164 |
| GACTTAGA | -0.164 |
| ACTTACAC | 0.217 |
| CGACTTAC | -0.127 |
| ACACTACC | -0.089 |

| Sequence | PBM E-score |
| --- | --- |
| GCGGTAAC | 0.063 |
| GCTAAATA | 0.0782 |
| GCGTGGAA | -0.104 |
| CGAAGGTA | 0.366 |
| ATACAGAT | 0.0248 |
| ACAATTCC | -0.0244 |
| ACTATGTA | 0.36 |
| ATGCTGCG | -0.101 |
| CGGCCACA | -0.234 |
| AGCAGTAG | -0.226 |
| GGTACATA | 0.238 |
| AGAGTTCC | -0.135 |
| AAGGAATT | -0.0259 |
| GCCAGGCC | -0.25 |
| CAGAGAGC | -0.316 |
| GATTTCGC | 0.167 |
| CAAGGCCG | -0.0783 |
| ACACGTGG | 0.236 |
| CACACTCC | -0.178 |
| ATATGTAA | 0.346 |
| AAGGTACG | 0.436 |
| CACACGAC | 0.0741 |
| CTCTCTGC | -0.112 |
| ACCAGCCA | -0.131 |
| GATGACGC | 0.0115 |

| Sequence | PBM E-score |
| --- | --- |
| AGTATGTA | 0.289 |
| GAACATGC | 0.202 |
| ATACTGCC | -0.204 |
| CAAGCGTC | -0.0912 |
| CCGTTGAG | -0.213 |
| TTCGCAAA | 0.0552 |
| TATAGGCA | 0.482 |
| TACACGTA | 0.362 |
| CACAGGCA | 0.482 |
| GACTAATC | -0.182 |
| TAAGGATA | -0.102 |
| AGTGTTTA | 0.126 |
| AGAAACTA | -0.0831 |
| AGGGCACT | 0.0516 |
| ATTACACG | 0.435 |
| GTAGGTAA | 0.346 |
| TAAAGGAA | 0.383 |
| ACGCATCG | -0.0642 |
| ACACTGGC | 0.00843 |
| GAAGGCGA | -0.0248 |
| TGAGGGCA | -0.0148 |
| ACACTCCA | -0.141 |
| CAACATGA | 0.352 |
| AGGGTCCG | -0.269 |
| ACGTAGGA | 0.184 |

| Sequence | PBM E-score |
| --- | --- |
| AATTTACC | 0.153 |
| GGCATGGA | -0.0411 |
| GGATGTAA | 0.295 |
| AAAAGGCA | 0.478 |
| ATCTGAAA | -0.0689 |
| AAGAGCTC | 0.00626 |
| AACATGTG | 0.278 |
| CTAGGAAA | 0.246 |
| ATGCTTAG | 0.0516 |
| GGCCTACA | 0.00717 |
| TAGGAAAA | 0.384 |
| CCAACTCC | -0.135 |
| CAGTTAAA | 0.0473 |
| CGTAATAA | 0.288 |
| CGCGAGAC | -0.11 |
| ATGTTTAG | 0.279 |
| CGACATGC | 0.279 |
| AGGTAACT | 0.297 |
| AACTTAAA | 0.212 |
| AAAGGCTC | 0.354 |
| GCCTCCGA | 0.0149 |
| AGCCTCCA | -0.369 |
| GCGTGTCA | 0.305 |
| GAACCATC | -0.0773 |
| AAGTTCAT | -0.132 |

| Sequence | PBM E-score |
| --- | --- |
| GTATACAC | 0.323 |
| AATGTAAA | 0.374 |
| GCATTACC | 0.0719 |
| AACATGAG | 0.277 |
| AACGTATG | 0.0662 |
| AAGAACGG | -0.266 |
| CACAGGAC | -0.175 |
| AGTACCAG | -0.106 |
| GGAAGGCC | -0.214 |
| ATTTCCCA | -0.0389 |
| CCGCGTAA | 0.336 |
| CTTTGTAA | 0.355 |
| GTCGCACA | -0.125 |
| GATGCTAC | -0.122 |
| GCCTGCGA | 0.35 |
| AGTGCCAA | -0.0129 |
| AGGAAATC | 0.373 |
| AAACTTCG | 0.0118 |
| ACACAGGG | 0.213 |
| AACATGAA | 0.305 |
| AGGTACAT | 0.367 |
| ACACTGAC | 0.196 |
